Laboratory results published in the supplement of paper PMC11732987, “Enantioselective OTUD7B fragment discovery through chemoproteomics screening and high-throughput optimisation” (Communications Chemistry, 2025).

Experiments:
Experiment in all cases: log2 ratio of Biotin-Ahx-Ub-VS probe labelling (fragment/DMSO); higher = less target engagement (more negative = stronger competition), active = hit call of the paper (q ≤ 0.05, log2 ratio ≤ -1)
Details in all cases: compound concentration: 200 uM; treatment time: 3 h
OTUD6B = biological target: T1, OTUD6B (UniProt Q8N6M0)
T1 sequence (whole entry): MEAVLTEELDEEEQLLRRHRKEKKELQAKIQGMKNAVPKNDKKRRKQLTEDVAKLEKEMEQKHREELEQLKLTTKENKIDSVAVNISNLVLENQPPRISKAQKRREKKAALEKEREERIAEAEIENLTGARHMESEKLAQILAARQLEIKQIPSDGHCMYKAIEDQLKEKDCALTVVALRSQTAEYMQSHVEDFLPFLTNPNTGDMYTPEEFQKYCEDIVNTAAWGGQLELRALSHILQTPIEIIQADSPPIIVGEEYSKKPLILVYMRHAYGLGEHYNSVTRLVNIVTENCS
In short: (§1)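 Labelled DUBs from HEK293T lysate were NeutrAvidin-enriched, digested with LysC and trypsin, and run by diaPASEF LC-MS/MS. Before that, each 495 µg sample in Tris/CHAPS/IGEPAL buffer with protease inhibitors was treated in triplicate with fragment at 200 µM or vehicle for 3 h, then with Biotin-Ahx-Ub-VS at 0.5 µM final for 1 h. Values are average log2 ratios of fragment over vehicle by unpaired t-test, based on global-median-normalised Spectronaut label-free quantities from proteins with ≥2 unique peptides.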

OTUD7B = biological target: T2, OTUD7B (UniProt Q6GQQ9)
T2 sequence (whole entry): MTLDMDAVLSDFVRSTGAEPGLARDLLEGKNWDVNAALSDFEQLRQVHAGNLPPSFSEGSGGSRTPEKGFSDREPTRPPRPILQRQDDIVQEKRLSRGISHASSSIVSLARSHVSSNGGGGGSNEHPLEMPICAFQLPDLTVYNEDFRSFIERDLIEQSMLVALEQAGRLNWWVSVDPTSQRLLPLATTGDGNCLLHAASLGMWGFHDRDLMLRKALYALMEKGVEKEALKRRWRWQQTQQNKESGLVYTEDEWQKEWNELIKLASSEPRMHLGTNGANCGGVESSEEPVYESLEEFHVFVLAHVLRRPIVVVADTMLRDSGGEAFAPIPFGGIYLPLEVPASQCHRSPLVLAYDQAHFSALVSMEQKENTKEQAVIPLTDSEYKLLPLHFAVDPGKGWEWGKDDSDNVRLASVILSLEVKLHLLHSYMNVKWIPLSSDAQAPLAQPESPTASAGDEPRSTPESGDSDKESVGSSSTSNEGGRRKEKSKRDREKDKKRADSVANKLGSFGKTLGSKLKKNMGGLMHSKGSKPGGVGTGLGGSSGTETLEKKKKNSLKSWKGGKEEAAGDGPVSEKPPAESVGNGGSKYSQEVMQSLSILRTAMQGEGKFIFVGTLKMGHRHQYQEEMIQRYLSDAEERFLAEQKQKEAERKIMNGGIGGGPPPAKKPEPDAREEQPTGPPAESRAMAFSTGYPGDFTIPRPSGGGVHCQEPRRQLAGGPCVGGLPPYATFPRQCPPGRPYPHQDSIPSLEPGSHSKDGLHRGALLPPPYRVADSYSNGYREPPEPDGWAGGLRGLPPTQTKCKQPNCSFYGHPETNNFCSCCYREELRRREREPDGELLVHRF
In short: as §1

PRPF8 = PRPF8 (UniProt Q6P2Q9)
In short: as §1

PSMD7 = biological target: T3, PSMD7 (UniProt P51665)
T3 sequence (whole entry): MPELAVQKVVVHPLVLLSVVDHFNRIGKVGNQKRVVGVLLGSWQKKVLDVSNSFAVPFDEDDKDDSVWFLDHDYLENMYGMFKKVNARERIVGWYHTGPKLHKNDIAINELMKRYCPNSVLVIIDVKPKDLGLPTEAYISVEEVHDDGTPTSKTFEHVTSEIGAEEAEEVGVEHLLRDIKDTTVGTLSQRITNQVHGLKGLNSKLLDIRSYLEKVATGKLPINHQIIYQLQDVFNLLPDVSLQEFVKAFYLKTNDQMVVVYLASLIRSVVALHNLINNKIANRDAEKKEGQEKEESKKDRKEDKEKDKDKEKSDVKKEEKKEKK
In short: as §1

UCHL1 = UCHL1 (UniProt P09936)
In short: as §1

UCHL3 = biological target: T4, UCHL3 (UniProt P15374)
T4 sequence (whole entry): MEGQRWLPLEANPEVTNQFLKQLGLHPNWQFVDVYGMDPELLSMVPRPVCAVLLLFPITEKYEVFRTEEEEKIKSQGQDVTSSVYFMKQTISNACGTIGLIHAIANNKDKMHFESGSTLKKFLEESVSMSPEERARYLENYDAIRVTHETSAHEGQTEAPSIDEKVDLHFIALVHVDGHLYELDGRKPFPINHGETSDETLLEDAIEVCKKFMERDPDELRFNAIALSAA
In short: as §1

UCHL5 = biological target: T5, UCHL5 (UniProt Q9Y5K5)
T5 sequence (whole entry): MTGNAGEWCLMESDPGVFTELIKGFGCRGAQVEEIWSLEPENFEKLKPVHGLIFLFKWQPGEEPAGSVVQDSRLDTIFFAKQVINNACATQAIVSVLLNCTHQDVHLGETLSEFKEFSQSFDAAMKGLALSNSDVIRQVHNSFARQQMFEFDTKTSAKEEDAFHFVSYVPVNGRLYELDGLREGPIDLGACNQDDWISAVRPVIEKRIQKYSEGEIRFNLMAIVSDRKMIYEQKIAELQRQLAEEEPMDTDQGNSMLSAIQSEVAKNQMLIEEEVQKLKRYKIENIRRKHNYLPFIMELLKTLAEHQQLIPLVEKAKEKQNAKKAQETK
In short: as §1

USP10 = USP10 (UniProt Q14694)
In short: as §1

USP15 = biological target: T6, USP15 (UniProt Q9Y4E8)
T6 sequence (whole entry): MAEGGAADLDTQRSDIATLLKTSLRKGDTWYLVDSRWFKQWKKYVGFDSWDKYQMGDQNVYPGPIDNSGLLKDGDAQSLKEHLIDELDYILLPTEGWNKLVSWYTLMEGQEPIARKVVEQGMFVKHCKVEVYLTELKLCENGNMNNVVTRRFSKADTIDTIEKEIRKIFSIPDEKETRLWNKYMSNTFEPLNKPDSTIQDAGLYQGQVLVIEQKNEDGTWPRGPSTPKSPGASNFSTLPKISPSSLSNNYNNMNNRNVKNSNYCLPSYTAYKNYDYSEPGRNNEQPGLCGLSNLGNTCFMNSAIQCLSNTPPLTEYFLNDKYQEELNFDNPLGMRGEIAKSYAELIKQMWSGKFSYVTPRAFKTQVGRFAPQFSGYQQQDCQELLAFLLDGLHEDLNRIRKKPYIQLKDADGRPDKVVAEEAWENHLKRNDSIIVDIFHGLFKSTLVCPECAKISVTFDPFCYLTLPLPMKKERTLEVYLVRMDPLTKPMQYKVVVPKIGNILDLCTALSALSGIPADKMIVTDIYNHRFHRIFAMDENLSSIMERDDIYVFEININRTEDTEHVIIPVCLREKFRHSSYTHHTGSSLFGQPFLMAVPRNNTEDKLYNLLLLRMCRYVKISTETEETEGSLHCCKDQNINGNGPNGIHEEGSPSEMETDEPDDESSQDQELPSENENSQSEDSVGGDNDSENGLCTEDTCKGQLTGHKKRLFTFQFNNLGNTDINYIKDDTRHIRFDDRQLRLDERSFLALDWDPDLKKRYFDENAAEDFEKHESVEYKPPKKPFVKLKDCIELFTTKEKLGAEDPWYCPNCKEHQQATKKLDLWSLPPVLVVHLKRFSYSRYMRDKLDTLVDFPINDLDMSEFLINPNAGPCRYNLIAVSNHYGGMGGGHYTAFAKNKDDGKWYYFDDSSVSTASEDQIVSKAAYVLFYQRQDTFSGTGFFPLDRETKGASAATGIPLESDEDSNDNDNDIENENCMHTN
In short: as §1

Measured: log2 ratio of Biotin-Ahx-Ub-VS probe labelling

Sequence of USP10 (Q14694 whole entry): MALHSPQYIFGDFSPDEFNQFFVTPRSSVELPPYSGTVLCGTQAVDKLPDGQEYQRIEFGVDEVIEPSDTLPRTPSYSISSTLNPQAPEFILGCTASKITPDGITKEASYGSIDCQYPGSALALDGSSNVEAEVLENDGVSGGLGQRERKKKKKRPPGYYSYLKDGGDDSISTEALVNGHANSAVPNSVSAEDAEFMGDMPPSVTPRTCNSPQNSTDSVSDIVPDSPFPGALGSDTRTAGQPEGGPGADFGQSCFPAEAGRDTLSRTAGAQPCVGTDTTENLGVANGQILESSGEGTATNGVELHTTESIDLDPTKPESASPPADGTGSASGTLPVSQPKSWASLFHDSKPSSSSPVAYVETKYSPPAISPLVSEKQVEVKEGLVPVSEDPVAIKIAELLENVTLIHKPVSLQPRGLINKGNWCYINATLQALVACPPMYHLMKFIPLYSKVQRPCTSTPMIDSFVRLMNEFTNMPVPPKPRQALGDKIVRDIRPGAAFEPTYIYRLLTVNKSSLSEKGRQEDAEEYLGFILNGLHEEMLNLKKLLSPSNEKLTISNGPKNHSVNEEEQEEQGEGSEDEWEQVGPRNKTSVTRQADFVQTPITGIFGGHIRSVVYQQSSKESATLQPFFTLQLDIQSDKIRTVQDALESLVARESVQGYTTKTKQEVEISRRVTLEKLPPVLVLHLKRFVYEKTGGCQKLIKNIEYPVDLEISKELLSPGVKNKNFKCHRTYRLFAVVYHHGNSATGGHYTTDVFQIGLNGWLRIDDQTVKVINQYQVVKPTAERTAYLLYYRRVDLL
Sequence of UCHL1 (P09936 whole entry, looked up): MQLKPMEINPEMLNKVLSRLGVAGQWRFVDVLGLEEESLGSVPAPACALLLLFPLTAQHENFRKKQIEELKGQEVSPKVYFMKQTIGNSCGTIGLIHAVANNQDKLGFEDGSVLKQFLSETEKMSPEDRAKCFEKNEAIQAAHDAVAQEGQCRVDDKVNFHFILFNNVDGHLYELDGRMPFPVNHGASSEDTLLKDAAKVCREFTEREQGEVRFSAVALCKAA

Cl.Cn1ncc2c1CC(NC(=O)CCl)CC2 (centres undefined)
inactive: OTUD6B 0.0134 | OTUD7B -0.999 | PRPF8 0.142 | PSMD7 -0.2 | UCHL3 0.377 | UCHL5 -0.0217 | USP10 -0.106 | USP15 -0.0211
active: UCHL1 -1.84
